# Bioassay records deposited in PubChem by National Center for Advancing Translational Sciences (NCATS).
# HT1080-NT tox = kills 2HG-producing HT-1080-NT fibrosarcoma cells; HT-1080-NT fibrosarcoma viability, CellTiter-Glo ATP luminescence, 48 h; Potency, µM (doses to about 46.1 µM), for the others: at the top dose activity, negative = less viability, usual class: cytotoxic; 360,000 compounds, 1.6% hits;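 also: NT is the 2HG producing partner of a matched IDH1 knockdown line; 0% = DMSO-treated cells and -100% = media-only wells without cells; nearly all actives have a fitted effect of over 55% in size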
#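 HT-1080-NT fibrosarcoma cells (2HG-overproducing), 750 cells/well in RPMI with 5% FBS, dosed after 2 h and incubated 48 h at 37C. CellTiter-Glo luminescence normalized to DMSO and no-cell wells; concentration-response curves fitted and classed.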
# HepG2 tox = HepG2 cytotoxicity, counter-screen for TGF-b inhibitors; 410,000 compounds, 0.76% hits; Potency, µM (highest dose often 46.1 µM), inactives show top-dose activity change, negative = cytotoxicity, usual class: cytotoxic; HepG2 CAGA-GFP viability, ATP luminescence, 18 h
#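 HepG2 CAGA-GFP cells (1000/well, DMEM with 1% FBS) received compound, then TGF-beta at 500 pg/mL final, and were incubated 18 hours at 37 degrees C. Viability was read by CellTiter-Glo luminescence. Media-only wells were set as complete cell-killing and DMSO as no toxicity.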
# TDP1 cell CPT = DT40-hTDP1 cell growth loss with CPT. chicken DT40 Tdp1-/-;hTDP1 cells + 20 nM CPT, ATP luminescence, 48 h. Potency, µM (top dose mostly 46.2 µM), without a hit: at the highest dose activity change, negative = growth inhibition, hits mostly inhibitors. 420,000 compounds, 12% hits; also: % is scaled to controls: 0 for no effect and ±100 for the full control effect; nearly all actives have a fitted effect of over 55% in size
#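 Chicken DT40 Tdp1-/- cells stably complemented with human TDP1 were seeded at 400 cells/well in medium containing 20 nM camptothecin, exposed to pin-transferred compounds, and grown at 37 °C for at least 48 hr. Viability was read as ATP luminescence.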
# TGFb SMAD3 inh = TGF-b pathway inhibition; 410,000 compounds, 1.2% hits; HepG2 CAGA-GFP TGF-b/SMAD3 reporter, GFP fluorescence, 18 h; TGF-beta stimulated, 500 pg/mL final; Potency, µM (highest dose often 46.1 µM), for inactives: at the top dose activity, negative = inhibition, usual class: inhibitors; AID 588855; also: % is scaled to controls: 0 for no effect and ±100 for the full control effect; nearly all actives have a fitted effect of over 65% in size
#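 First, reporter cells (HEPG2 CAGA-GFP) rested 2 h at 37 degrees C. Next, compounds were pinned in and TGF-beta added to 500 pg/mL final. After 18 h, GFP was imaged per cell and summed per well.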
# DT40 TDP1 no CPT = qHTS for Inhibitors of human tyrosyl-DNA phosphodiesterase 1 (TDP1): qHTS in cells in absence of CPT | Potency, µM (series often up to 46.2 µM), without a hit: top-dose activity change, negative = growth inhibition, most hits filed as inhibitors | DT40 Tdp1-/- hTDP1 cells, no CPT, ATP luminescence, 48 h | 420,000 compounds, 15% hits; also: % is scaled to controls: 0 for no effect and ±100 for the full control effect; nearly all actives have a fitted effect of over 55% in size
#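 DT40 Tdp1-/-;hTDP1 cells, no CPT (DMSO vehicle only), 400 cells/well; compounds pin-transferred; ≥48 hr, 37 °C; CellTiter-Glo 30 min RT dark, luminescence read.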
# HT1080 IDH1KD tx = kills HT-1080 cells with IDH1 knockdown; HT-1080 IDH1 knockdown viability, ATP luminescence, 48 h; Potency, µM (titrated, usually from 46.1 µM), for the others: top-dose activity, negative = toxicity, usual class: cytotoxic; 360,000 compounds, 2% hits; AID 686971;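 also: 0% = DMSO wells and -100% = cell-free medium wells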
#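 Using the IDH1-knockdown HT-1080 line run in the same batch and compound series as the NT line, viability after 48 h at 37 °C was determined by CellTiter-Glo luminescence and expressed as % activity.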
# An asterisk follows results filed as active; ? = inconclusive; . = no result given; ! = not active in a repeat. Hits are enriched below; roughly 17% of the tested compounds scored in any of these assays. Calls follow the shape of the dose curve; as a rule, active = well fitted curve in the direction sought with a large enough effect; inconclusive = small, poorly fitted or top-dose-only effect, or another doubt; inactive = no such curve, though single readings can be large; an effect the other way counts as inactive or inconclusive. Potency is read from the fitted curve at half-maximal effect.
SMILES,HT1080-NT tox,HepG2 tox,TDP1 cell CPT,TGFb SMAD3 inh,DT40 TDP1 no CPT,HT1080 IDH1KD tx
CC1(c2ccc(OC(F)F)cc2)NC(=O)N(CC(=O)N2CCN(C(=O)c3ccco3)CC2)C1=O (stereo not drawn),0%,-4%,-1%,3%,3%,6%
CCn1cc(C(=O)NCCc2ccccc2)c(=O)c2cc(S(=O)(=O)N3CCc4ccccc4C3)ccc21,.,-6%,?,-21%,21µM*,.
O=C(COC(=O)/C=C/c1ccccc1)NCc1cccs1,1%,-2%,-9%,-12%,-23%,0%
Cc1cc2nc3n(c2cc1C)CC1CC(C(=O)NCc2cccc(Br)c2)N(C)C31 (stereo not drawn),9%,-9%,-21%,-12%,-27%,7%
COc1ccc(N2CC(C(=O)N(CC(C)C)c3c(N)n(Cc4ccccc4)c(=O)[nH]c3=O)CC2=O)c(OC)c1 (stereo not drawn),5%,5%,-5%,-1%,-16%,5%
Cc1ccc(NC(=S)NNc2ncc(C(F)(F)F)cc2Cl)cc1,?,-40%,?,?,?,?
COc1cccc(NC(=O)c2sc3nc4n(c(=O)c3c2C)CCC4)c1,2%,-19%,?,3%,15µM*!,-1%
CSc1ccccc1NC(=S)N/N=C/c1cccn1Cc1ccc(F)cc1,-10%,-21%,?,-1%,23µM*,-18%
CCCCc1c(-c2ccc(OC)c(OC)c2)ncn1CCc1ccccc1OC,15µM*,.,5.8µM*,.,5.8µM*,12µM*
CCN(C(=O)c1cc2c(=O)[nH]c3ccc(C)cc3c2s1)c1ccc(F)cc1,-22%,-21%,?,-12%,?,0%
CC1(Cc2ccc(Cl)cc2)C(=O)Nc2ccc(-c3cccnc3)cc21 (stereo not drawn),-6%,-23%,13µM*,7%,12µM*,-25%
CC(=O)O[C@H]1CC[C@H]2[C@@H]3CCc4cc(O)ccc4[C@H]3CC[C@]12C,18µM*,-50%,?,?,?,?
COc1ccc(N2CCN(C(=O)CCC(=O)N3CC(C)Oc4ccccc43)CC2)cc1 (stereo not drawn),-15%,-35%,?,-12%,?,2%
O=C(OC(C(=O)NCc1ccco1)c1ccc(Cl)cc1)c1cccs1 (stereo not drawn),18%,-1%,?,-11%,?,-4%
C[C@@H]1CN([C@H](C)CO)C(=O)CCCn2cc(nn2)CO[C@H]1CN(C)S(=O)(=O)c1cccc(C#N)c1,16%,13%,10%,6%,-14%,12%
Cc1ccc(S(=O)(=O)Nc2ccc3c4c(cccc24)CC3)c(C)c1,21µM*,-5%,15µM*,?,13µM*,10µM*
CCOC(=O)c1[nH]ncc1CN1CCCC(C(=O)c2ccc(OC)c(OC)c2)C1 (stereo not drawn),-4%,-6%,1%,?,-20%,-2%
COc1ccc(N2CCN(C(=O)CNC(=O)c3cccc(Br)c3)CC2)cc1,4%,-15%,?,-3%,15µM*,7%
CCCCCCCCN1CC(Cc2cc3ccccc3c3ccccc23)N(c2ccccc2)c2ccccc2C1=O (stereo not drawn),9%,.,?,.,?,1%
CCOC(=O)N1CCN(C(=O)CSCC(=O)Nc2nc(-c3ccc(OC)cc3)cs2)CC1,-19%,-27%,?,5%,21µM*,-21%
Nc1ncnc2c1ncn2[C@@H]1O[C@H](CNC(=O)[C@@H]2CCC(=O)N2)[C@@H](O)[C@H]1O,12%,8%,-2%,?,-4%,9%
COc1ccccc1N1CCN(S(=O)(=O)c2ccc(Cl)s2)CC1,9%,-20%,-24%,?,-30%,8%
COc1ccc(C(=O)Nc2ccccc2C(=O)NCc2cccnc2)cc1,?,-5%,15µM*,8%,?,?
OC[C@@H]1CN(Cc2cccc(C(F)(F)F)c2)C[C@H](n2cnc3c(NCc4ccc(F)cc4)ncnc32)O1,?,-2%,18µM*,?,9.2µM*,21µM*
CC1=NN(c2ccccc2)C(=O)C1=Cc1ccccc1,-5%,0%,-17%,-5%,-6%,-2%
SMILES,HT1080-NT tox,HepG2 tox,TDP1 cell CPT,TGFb SMAD3 inh,DT40 TDP1 no CPT,HT1080 IDH1KD tx
Cc1c(C(=O)NCC(C)(C)N2CCOCC2)cnn1-c1ncc2c(n1)-c1ccccc1CC2,.,.,?,.,-27%,.
CC(C)Oc1ccc(CNC(=O)Nc2ccc3c(c2)N(C)C(=O)c2ccccc2S3)cc1,.,-21%,?,-3%,23µM*,.
Cn1c(CCCOc2ccc(Cl)cc2Cl)nnc1SCC(=O)Nc1nccs1,-16%,-12%,23µM*,-12%,?,4%
O=C(Nc1cccc(F)c1)N1CCc2nc(NCc3cccc(Oc4ccccc4)c3)ncc2C1,23µM*,-15%,?,?,15µM*,?
COc1ccc(N2C(=S)NC3c4cc(Cl)ccc4OC2(C)C3C(=O)N(C)C)cc1 (stereo not drawn),?,-3%,29µM*,5%,?,?
Cc1csc2nc(-c3cccc(NC(=O)c4cccc(F)c4)c3)cn12,.,-40%,18µM*,?,18µM*,.
O=c1c2sccc2n(Cc2cccc(F)c2)c(=O)n1-c1ccc(F)cc1,-2%,2%,15µM*,-13%,18µM*,?
C=CCn1c(SCC(=O)c2ccc(O)c(O)c2)nnc1-c1ccc(C)cc1,-9%,-6%,16µM*,?,?,-9%
N#CCC(=N)N1CCN(c2ccc(F)cc2)CC1,7%,-5%,-24%,1%,-20%,3%
CC(Sc1nnc(Nc2ccccc2)s1)C(=O)Nc1nc(-c2ccccc2)cs1 (stereo not drawn),?,-18%,?,-23%,?,?
CCNc1nc(N)nc(-c2cc(Cl)ccc2O)n1,16µM*,6%,?,?,21µM*,23µM*
CCCc1nnc(NC(=O)CCC(=O)NCc2ccc(OC)cc2)s1,3%,18%,11%,0%,11%,15%
COc1cccc(CNC(=O)c2ccc(CS(=O)(=O)Cc3ccccc3C)o2)c1,-24%,6%,29µM*,0%,23µM*,0%
COc1cccc(N2CCN(C(=O)c3cccc(-n4c(C)nc5cccnc54)c3)CC2)c1,.,-4%,12µM*,?,16µM*,.
CCc1c(C)nc2cc(-c3cccc(Br)c3)[nH]n2c1=O,2%,-32%,4.6µM*,-24%,1.5µM*,-4%
COc1ccccc1CNS(=O)(=O)c1c(C)nc2sccn2c1=O,2%,6%,10%,12%,4%,9%
COc1ccc(N(C(=O)Cc2cccs2)C(C(=O)NC2CCCC2)c2ccncc2)cc1 (stereo not drawn),5%,6%,?,2%,?,-1%
